Measurements reported in PubChem BioAssay (NCI).
The panel holds about 83,000 compounds, 20% with a hit somewhere; the sample as a whole holds those more often.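 Activity criterion: percent growth below 10, measured after cells in 96-well plates were exposed to a single compound concentration for 48 hours.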 Unmarked numbers belong to inactive results. Calls of active or inactive are those of the source.

What was measured:
Assay in all cases: NCI-60 one-dose screen, 48 h (100 = growth as untreated, 0 = no growth, -100 = all killed)
Conditions in all cases: 10 µM
HCT-15 colon = tested on: HCT-15 colon
HT29 colon = tested on: HT29 colon
SNB-75 CNS = tested on: SNB-75 CNS
SNB-19 CNS = tested on: SNB-19 CNS
U251 CNS = tested on: U251 CNS
PC-3 prostate = tested on: PC-3 prostate
SK-MEL-5 melanoma = tested on: SK-MEL-5 melanoma
UACC-62 melanoma = tested on: UACC-62 melanoma
LOX IMVI melanoma = tested on: LOX IMVI melanoma
SK-MEL-28 melanoma = tested on: SK-MEL-28 melanoma

Compound	growth (HCT-15 colon)	growth (HT29 colon)	growth (SNB-75 CNS)	growth (SNB-19 CNS)	growth (U251 CNS)	growth (PC-3 prostate)	growth (SK-MEL-5 melanoma)	growth (UACC-62 melanoma)	growth (LOX IMVI melanoma)	growth (SK-MEL-28 melanoma)
O=C(Nc1cccc(C(F)(F)F)c1)c1cncc(C#Cc2cnc3ccc(N4CCOCC4)nn23)c1	-16.7% (active)	5.68% (active)	-39.9% (active)	-6.03% (active)	-3.92% (active)	6.2% (active)	-66.9% (active)	-22.1% (active)	-87.9% (active)	-17.8% (active)
CNC(=O)c1cccc(N2CCc3c2ccc(NC(=O)Nc2ccc(N4CCN(C)CC4)c(C(F)(F)F)c2)c3F)c1	-89.8% (active)	-88.3% (active)	7.71% (active)	-84.7% (active)	-92.1% (active)	-51.8% (active)	-100% (active)	88.9%	-100% (active)	-93.5% (active)
COc1ccc(N2N=C(c3ccc4c(c3)OCCO4)CC2c2cccc(NC(=O)CCCNS(=O)(=O)c3ccc(F)cc3)c2)cc1 (stereo not given)	67.5%	84.4%	42.4%	69.3%	75.4%	52%	64.2%	61.8%	72.5%	81.5%
Cc1nc2c(cnn2-c2ccccc2)c(=O)n1-c1ccc(NC(=O)c2ccc(F)cc2)cc1	66.1%	63.5%	64.5%	80.4%	81.1%	53.1%	-15.4% (active)	63.1%	61.8%	83.8%
CC(=O)Nc1ccc(-c2cn(-c3cccc(C(=O)Nc4cc(C(F)(F)F)cc(C(F)(F)F)c4)c3)nn2)cn1	-40.5% (active)	-37.4% (active)	-6.74% (active)	-42.4% (active)	-66.2% (active)	-59.5% (active)	-38.9% (active)	-46.2% (active)	-100% (active)	-46.4% (active)
O=C(NC(=S)N1CCN(c2ncnc3c2cnn3-c2ccccc2)CC1)c1ccc(Cl)cc1	52.3%	79.1%	2.35% (active)	28.2%	38.3%	47.3%	76.3%	68.9%	14.3%	82.5%
N#Cc1c(NC(=O)c2ccc(C(F)(F)F)cc2)sc2c1CCC(=O)C2	-66.1% (active)	8.13% (active)	-44.9% (active)	-42.2% (active)	-66.3% (active)	-9.55% (active)	-97.7% (active)	-82.7% (active)	-86.8% (active)	-88.2% (active)
CC(=O)Nc1ccc(-n2cnc3cc(-c4ccc(O)cc4)ccc32)cc1C	49.2%	61.6%	58.4%	58.4%	47.7%	58.5%	46.4%	42.9%	53.3%	51.8%
COc1ccc2[nH]c(O)c(N=NC(=O)c3cc(-c4ccc(C)cc4)nc4ccccc34)c2c1	62.8%	113%	95.4%	95.1%	88.5%	93.6%	94.6%	96.5%	83.5%	97.5%
C/C(=C\CSc1ccccc1C(=O)O)CCCC(C)CCCC(C)CCCC(C)C (stereo not given)	21.5%	59.4%	114%	80.4%	46.8%	41%	24.8%	42.5%	26.3%	71.5%
Cn1cc(-c2cc(N)n3nc(-c4c[nH]c5ccc(Br)cc45)cc3n2)c2cc(Br)cnc21	-96.3% (active)	-86.3% (active)	-19.6% (active)	-35.9% (active)	-76.5% (active)	-44.8% (active)	-99% (active)	-75% (active)	-94.5% (active)	-87.1% (active)
CN(C)c1ccc(/C=C/c2nc3ccccc3c(=O)n2CC(=O)Nc2ccccc2)cc1	52.4%	63.6%	62.6%	62.9%	16.5%	67.5%	62%	43.7%	1.57% (active)	35.6%
COc1ccccc1[C@H]1C(C(=O)c2ccc(O)cc2)C2(N[C@@H]1c1ccccc1)C(=O)Nc1ccc(Br)cc12 (stereo not given in full)	34.4%	-9.98% (active)	41%	49.3%	26.1%	23.2%	26.4%	38.1%	-39.3% (active)	60%
O=C(CN1CCN(c2ncnc3c2cnn3-c2ccccc2)CC1)Nc1nncs1	-30.7% (active)	-61.5% (active)	-75% (active)	58.4%	-72.5% (active)	-36.1% (active)	29.4%	17.4%	-87.4% (active)	72.3%
CC1(c2ccccc2)NC(=O)N(CC(=O)Nc2ccc(C(=O)/C=C/c3ccc(Br)cc3)cc2)C1=O (stereo not given)	19%	3.41% (active)	41.6%	56.7%	15.1%	20.1%	27.5%	27.2%	-49.1% (active)	48.9%
COc1cc2c(cc1OC)CN(CCCCOc1cc(O)c3c(=O)cc(-c4ccccc4)oc3c1)CC2	21.4%	-6.93% (active)	98.9%	78.3%	49.8%	63.1%	17.1%	40.4%	-66.1% (active)	-8.78% (active)
Cc1ccc(-c2nc3ccc(C(=O)N=Nc4c(O)[nH]c5ccc([N+](=O)[O-])cc45)cc3[nH]2)cc1	104%	66.6%	78.4%	55.4%	5.86% (active)	60.8%	89.3%	85.6%	54.9%	60.4%
Cc1cc(C)nc(NS(=O)(=O)c2ccc(N/C(N)=N/c3nccc(-c4ccccc4)n3)cc2)n1	59.4%	83.5%	88.3%	77.8%	77.6%	65.4%	46.3%	59%	39.4%	74.5%
O=C(CNc1nc(-c2ccccc2)cs1)Nc1ccc(Cl)cc1	-85.4% (active)	-51% (active)	-44.9% (active)	-100% (active)	-87.3% (active)	-40% (active)	-96.9% (active)	-92.4% (active)	-90.5% (active)	-96.2% (active)
Cc1noc2c(Cc3ccccc3)nn(CC(=O)N/N=C/c3ccc(Cl)cc3)c(=O)c12	86.3%	65.8%	-3.5% (active)	71.3%	21.6%	76.4%	85.5%	92.9%	48.7%	104%
COc1ccc(/C=C/C(=O)c2ccc(NC(=O)CN3C(=O)NC(C)(c4ccccc4)C3=O)cc2)cc1 (stereo not given)	75.7%	67.6%	96.8%	91.8%	67.7%	61.4%	60.1%	50%	56.5%	93.8%
COc1ccc(CN2[C@@H](C(=O)NCc3ccc(C(=O)NO)cc3)Cc3c([nH]c4ccccc34)[C@@H]2C)cc1	19.1%	17.6%	15.8%	40.3%	33%	29%	-21.1% (active)	-20.9% (active)	1.67% (active)	17.6%
COc1ccc(C2N(c3ccc(Br)cc3)N=C(C(C)=O)N2[C@H]2[C@H](OC(C)=O)O[C@H](COC(C)=O)[C@@H](OC(C)=O)[C@@H]2OC(C)=O)cc1 (stereo not given in full)	61.4%	75.2%	74.7%	78.2%	74.8%	43.2%	77.7%	56.9%	71.1%	86.4%
O=C(NO)c1ccc(CNC(=O)[C@H]2Cc3c([nH]c4ccccc34)[C@H](c3ccc(Cl)cc3)N2)cc1	30.5%	21.5%	39.6%	15.5%	-4.01% (active)	21.4%	-70.8% (active)	-49.8% (active)	-88.4% (active)	1.81% (active)
COc1ccc2nc(Nc3cccc(NC(=O)c4ccc(CN5CCN(C)CC5)c(C(F)(F)F)c4)c3)ccc2c1	-83.4% (active)	-73.9% (active)	-39.5% (active)	-96.8% (active)	-77.5% (active)	-8.06% (active)	-100% (active)	-93% (active)	-100% (active)	-96.9% (active)
Cc1ccc(-c2cc(-c3cc4ccccc4nc3Cl)[nH]c(=S)n2)cc1	30.2%	43.3%	66.2%	71.1%	71.8%	53.1%	-11% (active)	21.5%	53.6%	47.4%
